Values joined by “and” are separate entries in the source; they are usually repeats but may differ in a detail not shown here. Equal entries are not always repeated. This is part of a sample that, as a whole, favours compounds with a hit. Of some 83,000 tested, about 20% had one in any assay.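 Negative percent growth values reflect cell death: -40 means 40% of the cells present at the start died, and -100 means all died.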 A number with no mark means an inactive call. Active and inactive are the calls of the source. Rule for the calls: active = growth percent below 10; inactive = the rest.
Test system: MDA-MB-468 breast
Assay: NCI-60 one-dose screen, 48 h (100 = growth as untreated, 0 = no growth, -100 = all killed)
Conditions: 10 µM unless noted

With ClCCN(CCCl)c1nc(Cl)c(C2CC(c3ccc(Cl)cc3)=NN2c2cc(Cl)cc(Cl)c2)s1 (configuration not stated) the growth was 112%.
In the case of CC[C@H](C)[C@H](NC(=O)NC(C)(C)C)C(=O)N(C)[C@H](C[C@@H](OC(C)=O)c1nc(C(=O)N[C@@H](Cc2ccccc2)C[C@H](C)C(=O)OC)cs1)C(C)C, the growth is reported as 15.4%.
COC(=O)[C@@H](C)C[C@H](Cc1ccccc1)NC(=O)c1nc([C@@H](C[C@H](C(C)C)N(C)C(=O)[C@@H](NC(=O)[C@H]2CCCCN2C)C(C)C)OC(C)=O)sc1C(C)C was tested, and the growth was 20.7%.
For CCCCNCCc1ccccn1, the growth was 117%.
For Cc1cccc(N=C2c3cc([N+](=O)[O-])ccc3-c3c2cc([N+](=O)[O-])cc3[N+](=O)[O-])c1, the growth was -24.4% (active).
For Oc1ccc(O)c(Cl)c1, the growth was 89.7% and 95.1%.
With CC1([N+](=O)[O-])COP(=O)(Nc2ccc(F)cc2)OC1 (configuration not stated) the growth was 110%.
C[C@@H]1CC[C@@H]2[C@@H]1[C@H](OC(=O)/C=C/C1CCCCC1)[C@]1(C3CCCCC3)C[C@@H](OC(=O)CO)[C@@]2(C)O1 gave a growth of 59.5%.
For CCCCCCCCCCCCOc1ccc(C(=O)Oc2ccc(CSP3(=O)OCC4OC(n5cnc6c(N)ncnc65)C(F)C4OP(=O)(O)OCC4OC(n5ccc(=O)[nH]c5=O)C(F)C4O3)cc2)cc1 (configuration not stated), the growth was 108%.
CC[C@H](CC[C@@H](C)[C@H]1CC[C@H]2[C@@H]3CC[C@H]4C[C@]5(CC[C@]4(C)[C@H]3CC[C@]12C)OO[C@](C)(C(F)(F)F)O5)C(C)C was tested, and the growth was 95.2%.
Compound COc1ccc2c(c1)c(-c1nc(-c3cn(C)c4ncccc34)cs1)cn2CCN1CCOCC1 has a growth of 45.8%.
COc1ccc([As]=[As]c2ccc(OC)c(NCS(=O)(=O)O)c2)cc1NCS(=O)(=O)O (configuration not stated) was tested, and the growth was -54.2% (active).
CO[C@H]1CC[C@@]2(C)C(=CC[C@@H]3[C@@H]2CC[C@]2(C)C(=O)C(=O)C[C@@H]32)C1 showed a growth of 102%.
With O=[N+]([O-])c1cc(Cl)c(Cl)cc1Cl the growth was 102% and 104%.
With C/C(=C\c1ccn(-c2ccc(N)c(C(F)(F)F)c2)n1)[C@@H]1C[C@@H]2O[C@]2(C)CCC[C@H](C)[C@H](O)[C@@H](C)C(=O)C(C)(C)[C@@H](O)CC(=O)O1 the growth was 4.12% (active).
For COc1ccc2c(c1)c(-c1nc(-c3cn(C)c4ncccc34)cs1)cn2CCCCN1CCCCC1, the growth was -2.69% (active).
CCC1(C)CC(CCNCc2ccccc2O)(c2ccc(C)cc2)CCO1 (configuration not stated) was tested, and the growth was 110%.
With NC(=O)Oc1cc(OC(N)=O)cc(N(CCCl)CCCl)c1 the growth was 29.9%.
Work on CCn1c2ccccc2c2cc(C(=O)c3cccc4c3CCCN4)ccc21 yielded a growth of 96.4%.
C/C(=C\c1ccn(-c2ccc(N)cc2)n1)[C@@H]1C[C@@H]2O[C@]2(C)CCC[C@H](C)[C@H](O)[C@@H](C)C(=O)C(C)(C)[C@@H](O)CC(=O)O1 gave a growth of 13.9%.
With COc1cc(/C=C\c2cc(OC)c(OC)c(OC)c2)cc(NS(=O)(=O)c2cccc(Cl)c2)c1OC the growth was 47%.
In the case of CCC[CH2][Sn]([CH2]CCC)([CH2]CCC)[O]c1ccc(Cl)cc1Cl, the growth is reported as -98.7% (active).
For CCOP(=O)(OCC)/C(C#N)=C/c1ccc(Br)cc1, the growth was 101%.
[N-]=[N+]=CC(=O)CCC(=O)C=[N+]=[N-] showed a growth of 113%.
For CC1=C(CNO)C2=C(C)C3(CC3)[C@@](C)(O)C(=O)C2=C1, the growth was -62.9% (active).
For CSc1ccccc1NP1(=O)OCC(C)([N+](=O)[O-])CO1 (configuration not stated), the growth was 105%.
For Cc1c(C)c(N)c(C)c(C)c1N, the growth was 61.7%.
CCCCOC(=O)c1ccccc1C(=O)O.CCCCOC(=O)c1ccccc1C(=O)O.[Cu+2] showed a growth of 103%.
For C=C1[C@@H](C)C2[C@H](Cc3ccccc3)NC(=O)[C@]23[C@H](OC(C)=O)/C=C/[C@@](C)(O)C(=O)[C@@H](C)C/C=C/[C@H]3[C@@H]1O (some centres not stated), the growth was 45.2%.
Oc1ccccc1OB(Oc1ccccc1O)N(CCCl)CCCl showed a growth of 84%.
With CC(=O)O[C@@H]1CC[C@]2(C)[C@H]3CC[C@]4(C)C(=O)CC[C@H]4[C@@H]3C[C@@H]3SC(N)=N[C@@]32C1 the growth was 29.6%.
Cc1cccc(N2CCN(C(C)C#N)CC2)c1 (configuration not stated) gave a growth of 100%.
